Screens (PubChem BioAssay)
HIF activator: HIF pathway transcriptional activation; U2OS HRE-luciferase reporter, luminescence; normalized: DMSO 0%, desferrioxamine 100%; activation, % at 7.5 µM (by protocol); 0.32% of 300,000 active; AID 1910;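 active = mean activation of at least 10% of the iron chelator positive control signal, with at least half of replicates also reaching 10%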
NPR2 activator: GC-B (human) receptor activation; P20594; HEK293-GC-B cells, CNP EC30, cGMP TR-FRET; 0% at EC30 CNP, 100% saturating CNP; activation, % at 10 µM; 0.11% of 370,000 active;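 active = activation at 10 µM reaching about 35% in either raw or pattern-adjusted values, limit read from the data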
KLK7 zymogen act: activators of human kallikrein-7 zymogen; P49862; 0.9% of 370,000 active; purified proKLK7, EDANS-DABCYL substrate fluorescence; 100% is mature enzyme control, 0% vehicle; AID 652039; activation, % at 7 µM;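 active = activation above the mean of all tested compounds plus 3 SD, computed per campaign excluding outliers beyond control limits, cut at about 13% in these data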
NPR1 activator: GC-A (human) enzyme activation | P16066 | HEK293 GC-A cells, cGMP TR-FRET, EC30 ANP; 0% at EC30 ANP, 100% saturating ANP | activation, % at 10 µM | 0.14% of 370,000 active; in the data active = activation above about 40%
Large screens that a line does not name were inactive. This is a sample that favours compounds with a hit; in the whole collection about 1.3% have one here.

Cc1nnc(C)n1/N=C/c1c(O)ccc2ccccc12	none
COC(=O)/C(C#N)=C/c1c(N2CCN(Cc3ccc4c(c3)OCO4)CC2)nc2c(C)cccn2c1=O	HIF activator 410
Cc1ccc(Nc2c(-c3ccccc3O)nc3ncccn23)cc1	NPR1 activator 54
O=C(N/N=C/c1ccc(OC(=O)c2ccc(Br)cc2)cc1)c1ccncc1	none
Cc1ccc(-c2nc3ccccc3nc2NN)cc1	HIF activator 18
S=C(c1ccc(-c2ccc(Br)cc2)o1)N1CCOCC1	NPR2 activator 36
O=[N+]([O-])c1nn(-c2ccc(Cl)cc2)n(O)c1=NCc1cccnc1	NPR1 activator 41
CCN(CC)S(=O)(=O)c1ccc(N/N=C(\C)c2ccc(OC)cc2O)nc1	HIF activator 9.6
CCCC1CCC2(CC1)CCC2OC(=S)Nc1ccccc1Cl (stereo not given)	none (no result: HIF activator, KLK7 zymogen act)
O=C(COc1cccc2ccccc12)Nc1ccc(Cl)cc1C(=O)O	HIF activator 15
CCN1C(=S)N[C@@H](c2ccccc2)C(C(=O)OC)=C1C	NPR2 activator 46
CCOC(=O)CN1C(=N)N(c2nc(NC(C)C)nc(NC(C)C)n2)CC1=O	HIF activator 11
CCOc1ccc(-n2c(SCC(=O)Nc3cc(C)on3)nc3c([nH]c4ccccc43)c2=O)cc1	NPR1 activator 71
COc1cccc(-n2c(SCC(=O)N3CCOCC3)nnc2-c2c[nH]c3ccccc23)c1	none
CCCCCC1C/C(=N\O)C=C(C)C1C(=O)OC (stereo not given)	none
CC(=O)c1csc(-c2cccc(-c3nc4ccc(Cl)cn4c3NC3CCCCC3)c2)c1	NPR2 activator 56, NPR1 activator 51
CC(C)(C)c1cc(C(=O)N2CCN(c3ncccn3)CC2)ccn1	HIF activator 882
OC[C@@H]1[C@@H](c2ccc(F)cc2)C(c2ccccc2)=NN1c1ccccc1	none (no result: HIF activator)
Cc1cccc(NC(=O)CN2C(=O)COc3ccc(Cl)cc32)c1	none
O=[N+]([O-])c1nn(-c2ccc(Cl)cc2)n(O)c1=NCc1ccccc1Cl	NPR1 activator 43
O=C(NC1CCCCC1)O[C@H]1CC[C@@]23CCCN2C(=O)CCC[C@H]3C1	none (no result: HIF activator, KLK7 zymogen act)
O=C(NNC(=O)c1ccccc1Br)c1ccc(Cl)cc1	HIF activator 12
O=C(CCN1CCCCC1)c1ccccc1	NPR1 activator 62
O=C(N/N=C/c1cc(Br)ccc1OC(=O)c1ccc(Br)cc1)c1ccncc1	HIF activator 19
Cc1ccc2occ(/C=N/NC(N)=S)c(=O)c2c1	none
CCCCN(C(=O)c1c(C)[nH]c(C(=O)OCC)c1C)c1ccccc1	HIF activator 10
COC(=O)[C@]12C[C@H](CC(=O)NCCCN3CCCC3=O)C(=O)N(Cc3cccc4ccccc34)C1=C[C@H](COCc1ccccc1)O[C@@H]2C	none (no result: HIF activator)
Cc1nc2ccccc2c(=O)n1/N=C/c1ccc2ccccc2c1O	HIF activator 11 (no result: KLK7 zymogen act)
CC1CCN(S(=O)(=O)c2ccc(NC(=O)c3ccncc3)cc2)CC1	none
COC1=C[C@H](C(=O)N[C@H]2CCCC[C@@H]2NC(C)=O)[C@H](C)[C@@H](c2ccccc2)CC1=O	none (no result: HIF activator)
CCNC(=O)COc1cccc(C(=O)NCc2ccccc2)c1	HIF activator 75
O=C(CSc1nnc(-c2ccccc2)n1-c1ccccc1)Nc1ccccc1-c1ccccc1	none (no result: HIF activator)
CC(=O)OCCN1C(=O)c2ccc(-c3nc4ccccc4c(=O)o3)cc2C1=O	NPR1 activator 47
COc1ccc(OCCN2C(=O)c3ccccc3C2=O)cc1	none
CN1C(=O)c2cc(NS(=O)(=O)c3cccc(F)c3)ccc2OC[C@@H]2O[C@H](CC(=O)O)CC[C@H]21	none (no result: HIF activator)
O=C(CN(Cc1ccc(F)cc1)C(=O)CCC(=O)Nc1nccs1)NCC1CCCO1 (stereo not given)	HIF activator 31
CCOc1cc(N2CCOCC2)c(OCC)cc1NC(C)C(=O)N1CCC(C)CC1 (stereo not given)	HIF activator 29
CCS(=O)(=O)c1ncc(Cl)c(C(=O)Nc2ccc(S(=O)(=O)N3CCC(C)CC3)cc2)n1	NPR1 activator 41 (no result: HIF activator)
CCOC(=O)Cn1nc(Cc2ccccc2)c2ccccc2c1=O	none
O=C(c1ccc(Br)o1)N1CCN(c2ccc(F)cc2)CC1	none
Cc1ccnc(NC(=S)N2CCC(Nc3cccc(C(F)(F)F)c3)CC2)c1	none (no result: HIF activator, KLK7 zymogen act)
N#Cc1ccc(-c2csc(NNC(=O)c3ccc(Br)cc3)n2)cc1	HIF activator 9.7
COC(=O)N1CCCC1c1cccc2[nH]cc(C)c12 (stereo not given)	none (no result: HIF activator)
CC(=O)c1ccc([C@H](O)[C@H](C)C(=O)N(C)c2ccccc2)cc1	none (no result: HIF activator)
Cn1c(CO)nc2c3ccccc3ccc21	HIF activator 36
N#Cc1ccc(OC[C@@H](O)CN2CCC(C(O)(c3ccccc3)c3ccccc3)CC2)cc1	none (no result: HIF activator)
Clc1ccc(-n2nnnc2SCc2c(-c3ccccc3)nc3sccn23)cc1	NPR2 activator 39
COc1cccc(/C=N/Nc2ncnc3c2ncn3Cc2ccccc2)c1O	HIF activator 68
c1ccc(-c2nnc3sc(C4CCCCC4)nn23)cc1	none (no result: HIF activator)
CN(C)c1cccc(-c2cnc(N3CCC(C(N)=O)CC3)s2)c1	none (no result: HIF activator, KLK7 zymogen act)
CCOC(=O)c1c(C)[nH]c(C(=O)OCC(=O)c2ccccc2)c1C	none
CC1CCCCN1Cc1c(O)ccc2c(=O)c(-c3ccc(Cl)cc3Cl)coc12 (stereo not given)	none
CCC(=O)Nc1ccc2c(c1)C(=O)N(C)[C@@H]1CC[C@@H](CC(=O)OC)O[C@H]1CO2	none (no result: HIF activator)
CCN(CC)CCn1c2ccccc2c2nc3ccccc3nc21	none
CC(=O)N1CCC(=NNC(=O)c2cc3ccccc3cc2O)CC1	HIF activator 45
S=C(Nc1ccc(Cl)cc1)Nc1ccc2cn[nH]c2c1	HIF activator 10
CN(CC(=O)Nc1ccccc1Oc1ccccc1)Cc1ccccc1F	HIF activator 129
CCCCc1c(O)nc2sc3cc(OC)ccc3n2c1=O	none
CC1(Cc2ccc(C(F)(F)F)nc2)C(=O)Nc2cc(-c3ccccc3Cl)ccc21 (stereo not given)	NPR1 activator 42 (no result: HIF activator)
CN(C)CC(=O)N[C@@H]1C[C@@H]2O[C@@H](CO)CC[C@@H]2O[C@@H]1CCc1ccc(C#Cc2ccccc2)cc1	none (no result: HIF activator)
COc1ccc(C=Nn2c(-c3ccc(F)cc3)n[nH]c2=S)c(OC)c1OC	none (no result: HIF activator)
O[C@H](COc1ccc(F)cc1)CN1CCC(C(O)(c2ccccc2)c2ccccc2)CC1	none (no result: HIF activator)
Cc1ccc(S(=O)(=O)N2CCOC23CCN(C(=O)c2cc(Cl)ccc2Cl)CC3)cc1	HIF activator 70
C=CCSc1nnc2nc3c(nn12)c1cc(C)ccc1n3CC=C	NPR2 activator 51, NPR1 activator 50
COC(=O)[C@]12C[C@H](CC(=O)N3CCN(C(=O)C4CC4)CC3)C(=O)N(Cc3ccco3)C1=C[C@H](C(C)(C)C)O[C@@H]2C	none (no result: HIF activator)
O=S(=O)(NCCC1=CCCCC1)c1ccc(F)cc1	none
